{
  "source": "PubChem BioAssay AID2763",
  "about": "(National Center for Advancing Translational Sciences (NCATS), 2010)",
  "note": "Records with an inconclusive call do not appear. Active and inactive are the calls of the source. Calls follow the shape of the dose curve; as a rule, active = well fitted inhibition curve with a large enough effect; inconclusive = small, poorly fitted or top-dose-only effect, or effect the other way; inactive = no such curve, though single readings can be large or run the other way. % is scaled to controls: 0 for no effect and ±100 for the full control effect; potency is read from the fitted curve at half-maximal effect.",
  "data": [
    {"assay": "Concentration response confirmation VP16 counterscreen for inhibitors of ROR gamma transcriptional activity; also: nearly all actives have a fitted effect of over 70% in size", "details": "Drosophila S2 Gal4-VP16 UAS-luciferase, luminescence, 20 h; series mostly up to 46.1 µM; activity change, negative = inhibition: at the top concentration", "text": "NIH Molecular Libraries Probe Production Network [MLPCN] NIH Chemical Genomics Center [NCGC] MLPCN Grant: R03 DA026211-01 Assay Provider: Dan Littman, New York University Assay Overview: The retinoic acid-related orphan receptor (ROR) gamma is a transcription factor that has a central role in the differentiation of Th17 cells, a subset of T helper cells that secrete the inflammatory cytokines IL-17, IL-17F, and IL-22. Th17 cells have been implicated in graft versus host disease, autoimmune disease and asthma. ROR gamma is induced in naive T helper cells in the presence of TGF-beta combined with IL-6, IL-21, or IL-23, and thereafter directs the expression of the Th17 lineage cytokines. To identify nonspecific inhibitors, a Drosophila Schneider cell line was stably transfected with two vectors: a gene expressing a fusion of the Gal4 DNA binding domain and the transactivation domain of the viral transcription factor VP16, under the control of the metallothionine promoter and a Photinus luciferase reporter regulated by the Gal4 binding site enhancer, UAS. […] Small molecule inhibitors that inhibit components common to the RORgt and VP16 assays, such as the Gal4 DNA binding domain or the UAS luciferase reporter, will be active in both assays and thus scored as nonspecific.\nAssay Protocol Summary: For screening, 600 cells in 4 uL/well were dispensed into white solid 1536-well plates (Grenier) using a solenoid-based dispenser. Following transfer of 23 nL compound or DMSO vehicle by a pin tool, the plates were incubated 1 hr at ambient temperature, and 1 uL/well copper sulfate (700 uM final concentration) was added. The plates were centrifuged 15 s at 1000 RPM and incubated 20 hr at ambient temperature. After addition of 1.5 uL Photinus luciferase detection reagent, the plates were incubated 10 min at ambient temperature and then read by an ViewLux (Perkin Elmer) to detect luminescence.", "values": [
      {"smiles": "Cc1cc(S(=O)(=O)NC(C)C)ccc1OCC(=O)N1CCN(Cc2ccc3c(c2)OCO3)CC1", "Potency": "11.2 µM (active)"},
      {"smiles": "CCCCNS(=O)(=O)c1ccc(OCC(=O)N2CCN(Cc3ccc4c(c3)OCO4)CC2)cc1", "Potency": "22.3 µM (active)"},
      {"smiles": "O=C(c1ccco1)c1cn(Cc2ccccc2Cl)c2ccccc12", "activity change, negative = inhibition": "-11.3% (inactive)"},
      {"smiles": "CCCNS(=O)(=O)c1ccc(OCC(=O)N2CCN(Cc3ccc4c(c3)OCO4)CC2)cc1", "Potency": "25 µM (active)"},
      {"smiles": "O=C(Nc1ncc(Cc2ccccc2)s1)C1=NCCN1", "Potency": "19.9 µM (active)"},
      {"smiles": "OC(COCc1ccc(Cl)cc1)CN1CC=C(c2ccccc2)CC1", "note": "(stereo not drawn)", "activity change, negative = inhibition": "-5.07% (inactive)"},
      {"smiles": "COc1cc(C(=O)N/N=C/C23CC[C@@H](O)CC2(O)CC[C@@H]2[C@@H]3CCC3(C)C(C4=CC(=O)OC4)CCC23O)ccc1O", "note": "(stereo partly drawn)", "activity change, negative = inhibition": "1.36% (inactive)"},
      {"smiles": "Cn1ncnc2c(=O)n(C)c(=O)nc1-2", "Potency": "0.445 µM (active)"}
    ]}
  ]
}
